± gives the standard deviation of the averaged measurements.
Legend:
[1] = tested on: DLD1; assay: cell viability (CellTiter-Glo) relative to plate median (fraction of plate median); higher = more viable cells; conditions: 5 µM; treatment time 24 h; reporter: 7TFP
Outline: (§1)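 Stable lentiviral TCF/Wnt firefly luciferase reporters (7TFP or TCF4/Wnt) were present in the colorectal cancer cell lines used. These cells received library compounds at a final 5 µM for 24 h, and parallel plates were read for firefly luciferase or CellTiterGlo luminescence. Each well was normalised to the plate median, and the value reported is the mean of two independent replicates.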

[2] = tested on: HCT116; assay: as above; conditions: 5 µM; treatment time 24 h; reporter: TCF4/Wnt
Outline: as §1

[3] = tested on: SW480; assay: as above; conditions: 5 µM; treatment time 24 h; reporter: 7TFP
Outline: as §1

[4] = tested on: DLD1; assay: TCF/Wnt firefly luciferase reporter signal relative to plate median (fraction of plate median); higher = higher Wnt reporter signal; conditions: 5 µM; treatment time 24 h; reporter: 7TFP
Outline: as §1

[5] = tested on: SW480; assay: as above; conditions: 5 µM; treatment time 24 h; reporter: 7TFP
Outline: as §1

| SMILES | cell viability [1] | cell viability [2] | cell viability [3] | TCF/Wnt firefly luciferase reporter signal [4] | TCF/Wnt firefly luciferase reporter signal [5] |
| --- | --- | --- | --- | --- | --- |
| COc1ccccc1OCC(O)COC(N)=O (stereo not given) | 1.02 ± 0.076 | 1.01 ± 0.089 | 0.995 ± 0.035 | 0.982 ± 0.054 | 0.967 ± 0.047 |
| COc1ccc2c(=O)c(-c3cc4c(cc3OC)OCO4)coc2c1 | 0.995 ± 0.093 | 1.01 ± 0.053 | 1.04 ± 0.035 | 1.03 ± 0.042 | 1.14 ± 0.014 |
| CN1CCN(C2=Nc3cc(Cl)ccc3Nc3ccccc32)CC1 | 1.12 ± 0.071 | 1.05 ± 0.1 | 1.005 ± 0.0071 | 0.916 ± 0.058 | 0.97 ± 0.043 |
| CN1CCOC(c2ccccc2)c2ccccc2C1 (stereo not given) | 0.915 ± 0.048 | 0.997 ± 0.1 | 1 ± 0.014 | 0.9875 ± 0.0035 | 0.883 ± 0.12 |
| Cc1oncc1C(=O)Nc1ccc(C(F)(F)F)cc1 | 1.05 ± 0.11 | 1.15 | 1.13 ± 0.071 | 1.14 ± 0.05 | 1.05 ± 0.11 |
| CCN(Cc1ccncc1)C(=O)C(CO)c1ccccc1 (stereo not given) | 0.9915 ± 0.0035 | 0.976 ± 0.048 | 1.04 ± 0.021 | 1.04 ± 0.057 | 1.08 ± 0.078 |
| O=C(O)c1cc(=O)c2ccccc2o1 | 0.859 ± 0.082 | 0.961 ± 0.11 | 0.987 ± 0.014 | 0.909 ± 0.12 | 0.993 ± 0.011 |
| CN(C)CCOC(=O)COc1ccc(Cl)cc1 | 0.979 ± 0.0085 | 0.991 ± 0.083 | 0.956 ± 0.052 | 1.21 ± 0.14 | 1.14 ± 0.05 |
| NNCCc1ccccc1 | 0.995 ± 0.11 | 0.943 ± 0.069 | 0.98 ± 0.042 | 1.26 ± 0.2 | 1.22 ± 0.014 |
| N=C(N)NCCCCNC(=N)N | 0.922 ± 0.0085 | 0.978 ± 0.1 | 0.965 ± 0.017 | 0.994 ± 0.14 | 1.04 ± 0.067 |
| C[C@@H]1CC(=O)O[C@H](C)Cc2cc(O)cc(O)c2C(=O)O[C@H](C)CC(=O)O[C@H](C)Cc2cc(O)cc(O)c2C(=O)O[C@H](C)CC(=O)O1 | 0.982 ± 0.0014 | 0.997 ± 0.047 | 1.01 ± 0.026 | 1.05 ± 0.028 | 0.918 ± 0.042 |
| CN(C)C(=O)Nc1ccc(Cl)c(Cl)c1 | 0.959 ± 0.035 | 0.989 ± 0.016 | 0.966 ± 0.042 | 1.14 ± 0.099 | 1.15 ± 0.078 |
| CN(C)C(=N)NC(=N)N | 0.966 ± 0.076 | 1.003 ± 0.0099 | 1.01 ± 0.025 | 1.03 ± 0.13 | 1 ± 0.054 |
| CC(=O)O[C@H]1C[C@@H](O)C(C)(C)[C@@H]2C[C@@H](OC(C)=O)[C@]3(C)[C@H](CC[C@@]4(C)[C@@H](c5ccoc5)OC(=O)[C@H]5O[C@@]534)[C@@]12C | 1.04 ± 0.069 | 0.947 ± 0.066 | 0.945 ± 0.016 | 1.04 ± 0.067 | 0.978 ± 0.011 |
| COc1cccc2c1C(=O)c1c(O)c3c(c(O)c1C2=O)C[C@@](O)(C(C)=O)C[C@@H]3O[C@H]1C[C@H](NC=O)[C@H](O)[C@H](C)O1 [Baumycin C1] | 0.9535 ± 0.0021 | 0.838 ± 0.081 | 0.9955 ± 0.0035 | 0.955 ± 0.042 | 1.05 ± 0.057 |
| NC(=O)c1cccc(N)c1 | 0.983 ± 0.039 | 1.01 ± 0.062 | 0.9685 ± 0.0035 | 0.959 ± 0.13 | 0.853 ± 0.09 |
| COc1cc2oc3cc(OC)c(OC)c(CC=C(C)C)c3c(=O)c2c(OC)c1CC=C(C)C | 1.03 ± 0.028 | 1.08 ± 0.13 | 1.035 ± 0.0071 | 1.23 ± 0.12 | 1.02 ± 0.06 |
| COC(=O)C(O)c1ccccc1 (stereo not given) | 1.04 ± 0.021 | 1.11 | 1.07 ± 0.035 | 1.04 ± 0.042 | 0.876 ± 0.019 |
| CC1(C)C(=O)CC[C@@]2(C)C1C[C@@H](O)[C@@]1(C)C3=CC(=O)O[C@@H](c4ccoc4)[C@]3(C)CCC21 (stereo not given in full) | 0.9595 ± 0.0035 | 1.06 | 0.969 ± 0.027 | 0.937 ± 0.028 | 0.967 ± 0.013 |
| O=C(CCCN1CC=C(n2c(=O)[nH]c3ccccc32)CC1)c1ccc(F)cc1 | 0.995 ± 0.0071 | 0.868 ± 0.025 | 0.994 ± 0.023 | 0.829 ± 0.061 | 0.895 ± 0.088 |
| COCCCOc1cc(C[C@@H](C[C@H](NC(=O)OC(C)(C)C)[C@@H]2C[C@@H](C(C)C)C(=O)O2)C(C)C)ccc1OC [Borrelidin derivative (C30H49NO7)] | 1.01 ± 0.072 | 0.995 ± 0.036 | 0.959 ± 0.025 | 0.963 ± 0.12 | 0.9975 ± 0.0035 |
| CC1(C)O[C@H]2CC(=O)OC[C@]23[C@H]2CC[C@@]4(C)[C@H](c5ccoc5)OC(=O)[C@H]5O[C@]54[C@]2(C)C(=O)C[C@@H]13 | 1.01 ± 0.045 | 1.07 ± 0.064 | 1.05 ± 0.05 | 0.944 ± 0.03 | 0.98 ± 0.099 |
| COc1ccc2c(c1)[C@@]1(C)CCC(=O)C[C@H]1CC2 [5beta-12-METHOXY-4,4-BISNOR-8,11,13-PODOCARPATRIEN-3-ONE] | 0.9975 ± 0.0035 | 1.07 ± 0.071 | 1.01 ± 0.037 | 1.18 ± 0.2 | 1.05 ± 0.057 |
| CC12CC3CC(C)(C1)CC(N)(C3)C2 | 1.06 ± 0.16 | 1.05 ± 0.05 | 1.02 ± 0.014 | 1.04 ± 0.064 | 1.04 ± 0.064 |
| Cc1cccc2c3c(ccc12)C1=C(C(=O)C3=O)[C@@H](C)CO1 | 0.936 ± 0.1 | 0.825 ± 0.011 | 1.03 ± 0.014 | 0.955 ± 0.15 | 1.08 ± 0.15 |
| C=CCc1ccccc1OCC(O)CNC(C)C (stereo not given) | 1.03 ± 0.055 | 1.04 ± 0.035 | 0.961 ± 0.035 | 1.1 ± 0.27 | 0.852 ± 0.077 |
| Nc1nccs1 | 0.985 ± 0.079 | 1 ± 0.14 | 1.02 ± 0.033 | 1.06 ± 0.13 | 0.986 ± 0.021 |
| C#C[C@]1(O)CC[C@H]2[C@@H]3CCC4=CC(=O)CC[C@@H]4[C@H]3CC[C@@]21C | 1.15 ± 0.085 | 0.9935 ± 0.0092 | 1.04 ± 0.064 | 0.847 ± 0.27 | 0.931 ± 0.03 |
| COc1cc2c(cc1OC)Cc1cc(OC)c(OC)cc1Cc1cc(OC)c(OC)cc1C2 | 1.02 ± 0.055 | 0.97 ± 0.16 | 1.02 ± 0.033 | 1.1 ± 0.15 | 0.865 ± 0.045 |
| CC1=C(C/C=C(\C)CCC[C@H](C)CCC[C@H](C)CCCC(C)C)C(=O)c2ccccc2C1=O | 0.9945 ± 0.00071 | 0.988 ± 0.06 | 0.998 ± 0.045 | 0.819 ± 0.03 | 0.92 ± 0.064 |
